For the test, the target named is furin, P09958. As to the kind of experiment: furin cleavage Z-score vs untreated control; higher = more cleavage, active = 3.5 or more, inactive = 1 or less, 8 variable residues between constant flanks. The method, boiled down: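 Read counts from sequencing released DNA gave abundance for each bead-bound 8-mer peptide–cDNA fusion cut by purified furin over 7.5, 15 or 30 min. The cleavage Z-score compares log counts with furin-free reactions after lowess adjustment and median absolute deviation scaling.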

This is one part of the list. No count for the full screen is at hand.
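Also: purified furin at 1:10 enzyme:substrate in 50 mM HEPES pH 7.5.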

Chain of furin, P09958 (P09958 whole entry, the tested form may be a part): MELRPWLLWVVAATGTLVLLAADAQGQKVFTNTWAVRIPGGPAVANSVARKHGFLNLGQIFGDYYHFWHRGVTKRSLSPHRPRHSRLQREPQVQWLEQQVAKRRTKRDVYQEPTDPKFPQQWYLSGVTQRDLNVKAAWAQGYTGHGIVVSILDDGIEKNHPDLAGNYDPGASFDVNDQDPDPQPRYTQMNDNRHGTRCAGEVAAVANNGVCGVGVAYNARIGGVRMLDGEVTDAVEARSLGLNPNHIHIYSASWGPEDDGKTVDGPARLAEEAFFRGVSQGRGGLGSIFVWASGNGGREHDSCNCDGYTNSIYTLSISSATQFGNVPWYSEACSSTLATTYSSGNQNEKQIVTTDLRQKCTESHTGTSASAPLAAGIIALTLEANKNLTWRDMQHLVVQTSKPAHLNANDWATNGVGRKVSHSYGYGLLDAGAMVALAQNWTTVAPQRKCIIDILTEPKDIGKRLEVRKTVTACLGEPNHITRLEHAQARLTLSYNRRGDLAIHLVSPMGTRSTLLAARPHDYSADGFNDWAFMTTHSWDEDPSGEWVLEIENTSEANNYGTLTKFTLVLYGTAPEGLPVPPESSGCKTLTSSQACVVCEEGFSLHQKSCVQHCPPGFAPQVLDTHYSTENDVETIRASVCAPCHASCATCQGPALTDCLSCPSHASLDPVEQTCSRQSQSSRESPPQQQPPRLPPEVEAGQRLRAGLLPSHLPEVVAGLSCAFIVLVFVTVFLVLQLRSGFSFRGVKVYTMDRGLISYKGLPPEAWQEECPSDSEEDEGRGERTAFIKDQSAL

For CARNLGKVIDAGNASASA [HC219], the “furin cleavage Z-score” value is, setting by setting: (7.5 min) -0.809 (inactive); (15 min) 0.0222 (inactive); (30 min) -1.18 (inactive).
For CATQGCNCSIAGNASASA [HC311], the “furin cleavage Z-score” value (7.5 min) is -0.897 (inactive), the “furin cleavage Z-score” value (15 min) is -0.922 (inactive) and the “furin cleavage Z-score” value (30 min) was -0.937 (inactive).
For CARMDRVKKEAGNASASA [FS-953] the same measures were 0.785 (inactive), 2.5 and 3.22.
The matching figures for CAVMGRMKREAGNASASA [FS-892]: 13 (active), 13.9 (active) and 9.25 (active).
CARPRRMKREAGNASASA [FS-710]: the “furin cleavage Z-score” value is, setting by setting: (7.5 min) 12.1 (active); (15 min) 12.6 (active); (30 min) 8.41 (active).
For CAGDGRSYRGAGNASASA [FS-529], the “furin cleavage Z-score” value was -0.56 (inactive) (7.5 min), -0.653 (inactive) (15 min) and -0.179 (inactive) (30 min).
With CAGKGRKYREAGNASASA [FS-125], the “furin cleavage Z-score” value reads like this: (7.5 min) 8.32 (active); (15 min) 9.76 (active); (30 min) 7.89 (active).
In the case of CARPRRTKKTAGNASASA [DV3], the “furin cleavage Z-score” value reads like this: (7.5 min) 0.136 (inactive); (15 min) 1.59; (30 min) 1.15.
The matching figures for CARKRRAKREAGNASASA [FS-1650]: 13 (active), 13.6 (active) and 9.6 (active).
For CAEVVTSYWVAGNASASA [HC2209] the same measures were -1.41 (inactive), -1.3 (inactive) and -1.27 (inactive).
For the sequence CADLVGWPAPAGNASASA [HC714], the “furin cleavage Z-score” value reads like this: (7.5 min) -0.648 (inactive); (15 min) -0.464 (inactive); (30 min) -1.65 (inactive).
The matching figures for CAYHVTNDCPAGNASASA [HC261]: -0.934 (inactive), -0.574 (inactive) and -0.88 (inactive).
For CAKKWRMKREAGNASASA [FS-809] the same measures were 12.2 (active), 12.8 (active) and 10.8 (active).
For CAGRLRPLRDAGNASASA [FS-164] the same measures were 6.08 (active), 7.11 (active) and 5.86 (active).
In the case of CAGQPRRSRDAGNASASA [FS-430], the “furin cleavage Z-score” value was 8.53 (active) (7.5 min), 9.91 (active) (15 min) and 6.63 (active) (30 min).
For CAASCRPLTDAGNASASA [HC389] the same measures were -0.403 (inactive), -0.436 (inactive) and 0.514 (inactive).
For CAPWQRVDRDAGNASASA [FS-843] the same measures were -0.541 (inactive), 0.153 (inactive) and -0.511 (inactive).
Turning to CASWLRDIWDAGNASASA [HC1148], the “furin cleavage Z-score” value (7.5 min) was -1.29 (inactive), the “furin cleavage Z-score” value (15 min) was -0.331 (inactive) and the “furin cleavage Z-score” value (30 min) is 0.22 (inactive).
CAPPPRRTRDAGNASASA [FS-840]: the “furin cleavage Z-score” value is 7.22 (active) (7.5 min), 7.26 (active) (15 min) and 5.47 (active) (30 min).
As for CALQGRSSRDAGNASASA [FS-357], the “furin cleavage Z-score” value runs as follows: (7.5 min) 0.94 (inactive); (15 min) 1.14; (30 min) 2.12.
For the sequence CANHLTPLRDAGNASASA [HC636], the “furin cleavage Z-score” value reads like this: (7.5 min) -0.625 (inactive); (15 min) -0.983 (inactive); (30 min) -0.425 (inactive).
The matching figures for CAAFGRRRRDAGNASASA [FS-639]: 6.8 (active), 6.94 (active) and 5.25 (active).

The record behind these values is the supplement of paper PMC3545927.
